GPT2 inhibitor: inhibitors of human GPT2 alanine aminotransferase; Q8TD30; Recombinant GPT2, coupled pyruvate oxidase/HRP Amplex Red fluorescence; Potency, µM (titrated, usually from 57.7 µM), actives largely listed as inhibitors; 0.25% of 100,000 active; AID 1671188; note: nearly all actives have a fitted effect of over 60% in size
Target sequence (Q8TD30 whole entry, looked up): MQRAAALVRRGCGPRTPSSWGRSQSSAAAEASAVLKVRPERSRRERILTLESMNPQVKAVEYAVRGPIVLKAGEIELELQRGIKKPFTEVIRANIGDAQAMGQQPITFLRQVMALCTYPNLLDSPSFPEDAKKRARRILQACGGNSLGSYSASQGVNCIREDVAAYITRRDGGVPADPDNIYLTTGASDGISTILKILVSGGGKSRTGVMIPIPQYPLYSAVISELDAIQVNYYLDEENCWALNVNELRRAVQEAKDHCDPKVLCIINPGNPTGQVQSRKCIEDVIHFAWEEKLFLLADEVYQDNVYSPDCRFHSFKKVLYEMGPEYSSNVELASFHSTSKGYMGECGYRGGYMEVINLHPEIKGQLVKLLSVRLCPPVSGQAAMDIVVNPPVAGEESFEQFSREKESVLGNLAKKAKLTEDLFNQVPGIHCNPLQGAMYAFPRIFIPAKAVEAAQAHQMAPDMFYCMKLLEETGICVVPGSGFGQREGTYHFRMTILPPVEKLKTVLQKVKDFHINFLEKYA
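Recombinant GPT2 (10ng/uL) with 250uM a-KG and 2mM L-alanine, 30 min at room temperature, in HEPES pH 7.5 buffer. Pyruvate detected by pyruvate oxidase/HRP/Amplex Red fluorescence after 30 min in the dark; AOA (50uM) as positive control.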
Luciferase inh: Photinus pyralis luciferase inhibition; P08659; purified P. pyralis luciferase, luminescence, biochemical; 2.5% of 76,000 active; Potency, µM (titrated, usually from 115 µM), most hits filed as inhibitors; note: nearly all actives have a fitted effect of over 65% in size
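Luminescence read by CCD imaging after purified firefly luciferase (10nM final) was added to substrate buffer holding 10uM D-luciferin and 10uM ATP, pH 7.5, pre-dosed with compound.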
NPR1 antag: antagonists of human natriuretic peptide receptor Npr1; P16066; HEK293 hNpr1 GloSensor cGMP, ANP-stimulated luminescence; Potency, µM (series often up to 46.3 µM), usual class: inhibitors; 1.6% of 76,000 active; AID 1347048; calls by dose curve; note: nearly all actives have a fitted effect of over 60% in size
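Compound pre-incubated 30 min at room temperature on GloSensor-loaded HEK293 cells stably carrying hNpr1 and the pGS-40F cGMP biosensor. Stimulation uses hNppA at 0.1 nM final; luminescence is taken at baseline and 20 min post-agonist.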
3T3 cytotox: cytotoxic compounds in NIH 3T3 cells; 4.3% of 94,000 active; NIH 3T3 viability, CellTiter-Glo ATP luminescence, 48-72 h; AID 1345082; Potency, µM (top dose mostly 96.7 µM), actives largely listed as inhibitors; note: nearly all actives have a fitted effect of over 55% in size
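Cytotoxicity is measured as loss of cellular ATP: NIH 3T3 cells (400/well) are exposed to compound for 48 or 72 hr at 37 °C, then CellTiter-Glo luminescence is imaged after 10 min at room temperature.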
HEK cytotox: cytotoxic compounds in HEK 293 cells | HEK 293 viability, ATP luminescence (CellTiter-Glo), 48-72 h | Potency, µM (highest dose often 115 µM), actives largely listed as inhibitors | 6.6% of 94,000 active; note: nearly all actives have a fitted effect of over 60% in size
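Read-out: CellTiter-Glo ATP luminescence. Cells: HEK 293, 250 cells/well. Exposure: 48 or 72 hr, 37 degree Celsius.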
A number is an active result; i = inactive; ? = inconclusive; nt = no result given; [ ] = remark or other dose. Sampled rows, rich in hits. Any-hit rate of the full collection: about 10%. Unless noted, calls come from the whole dose curve; as a rule, active = well fitted curve in the direction sought with a large enough effect; inconclusive = small, poorly fitted or top-dose-only effect, or another doubt; inactive = no such curve, though single readings can be large; an effect the other way counts as inactive or inconclusive.

SMILES	GPT2 inhibitor	Luciferase inh	NPR1 antag	3T3 cytotox	HEK cytotox
FC(F)(F)c1cccc(Nc2cnc3ccc(N4CCOCC4)nn23)c1	?	i	?	?	89.1µM
CC1Oc2ccc(NS(=O)(=O)c3ccc(F)cc3)cc2CN(Cc2ccc(F)cc2)C1=O (centres undefined)	i	i	i	?	44.7µM
Cc1ccc(-c2nocc2CCC(=O)NCc2ccc(F)cc2Cl)cc1	i	i	i	?	?
CCN1c2cc(C(=O)Nc3ccc(C(C)C)cc3)ccc2C(=O)N2CCCCCC21 (centres undefined)	i	i	i	22µM	?
CCN1CCN(Cc2ccc(NC(=O)c3ccc(C)c(Oc4ncnc5[nH]c(C)cc45)c3)cc2C(F)(F)F)CC1	i	nt	nt	nt	nt
O=C(NCc1ccccn1)c1nc2sccn2c1-c1cccc(C(F)(F)F)c1	i	nt	nt	32µM	?
O=C(NCc1ccco1)c1ccc2c(c1)n(Cc1ccc(F)cc1)c(=O)c1ccnn12	i	i	i	22µM	?
O=C(C[C@@H]1CCNC[C@@H]1Cc1cc(CSc2ccccc2)on1)N1CCN(c2ccccc2)CC1	i	i	i	25.1µM	?
NC(=O)Cc1c[nH]c2ncc(-c3cccc(N4CCOCC4)c3)cc12	?	i	i	100µM	i
Cc1cc(-c2cc3c(cn2)CN(Cc2ccc4[nH]ccc4c2)CCN3)ccn1	i	45µM	?	?	71µM
O=C(O)CCn1ncc2cc(OC3CCN(C(=O)OC4CCCC4)CC3)ccc21	i	?	i	?	i
COc1ccc(C(=O)NCCn2ccn3nc(-c4cccc(OC)c4)cc3c2=O)cc1	i	i	i	?	?
COc1ccc([C@H](C)NC(=O)c2c(C)noc2-c2cccs2)cc1	i	i	i	?	?
COc1ccc(-c2cccc(C(=O)N3CCC(NC(=O)Cc4ccccn4)CC3)c2)nn1	nt	nt	nt	i	i
O=C(NCC(F)(F)F)c1cc(-c2cccc(C(F)(F)F)c2)c2cccn2n1	i	nt	nt	?	35µM
COc1cccc(CC(=O)N2CC(c3noc(C4CCCN4C)n3)C2)c1 (centres undefined)	i	i	i	i	?
CN1C[C@H](NC(=O)c2cccnc2)CCC[C@@H](C(=O)NCc2cc(F)cc(F)c2)CC1=O	i	i	i	i	i
O=C(NCc1ccccc1F)c1ccc2c(c1)CN(Cc1ccncc1F)CCO2	i	nt	nt	?	44.7µM
CC(C)CCNC(=O)c1ccc(-c2ccc(N3CCSCC3)nc2)cc1	i	?	i	i	i
Cc1ccc(NC(=O)N2CCCN(CCn3nc4n(c3=O)CCCC4)CC2)cc1F	nt	nt	nt	i	i
O=S(=O)(c1ccc2c(c1)CCC2)N1CCCCC1c1nc(CCOCC2CC2)no1 (centres undefined)	i	i	i	28µM	40µM
COc1ccc(-n2c(=O)c3c(n2Cc2ccccc2)CN(C(C)=O)CC3)cc1	i	i	i	?	i
Cn1ccc(C(=O)N2CCC3(CC2)CC(=O)N(C/C=C/c2ccccc2)C3)n1	i	i	i	i	i
Cc1ccc(NC(=O)N2Cc3[nH]cnc3C[C@H]2c2nc(-c3ccc(C)cc3)no2)cc1	i	32µM	i	100µM	?
CCC1(O)CCC12CCN(C(=O)c1ccc(C)nc1)CC2 (centres undefined)	i	i	i	i	i
SMILES	GPT2 inhibitor	Luciferase inh	NPR1 antag	3T3 cytotox	HEK cytotox
c1cc(N2CCOCC2)ncc1-c1noc([C@@H]2CCCN2)n1	i	56µM	i	i	i
C=CCC1(CO)CCCN(C(=O)CCCn2nc(C)cc2C)C1 (centres undefined)	i	i	i	i	i
Cn1cc(-c2cnc3[nH]cc(CC(=O)Nc4cccc(F)c4)c3c2)cn1	i	i	i	?	45µM
COc1ccc(CNC(=O)[C@@H]2Cc3nc[nH]c3CN2Cc2ccc(Cl)cc2)cc1	i	i	i	?	?
CN1C[C@@H](NS(=O)(=O)c2ccccc2)C[C@H]1c1nc(-c2ccc(F)cc2)no1	i	?	i	?	100µM
COCCNC(=O)C1COC2(CCN(C(=O)c3ccc(F)cc3)CC2)N1C(=O)c1cccc(C)c1 (centres undefined)	i	i	i	i	i
COCc1ccc(C(=O)N2CCC3(CC2)C(C(=O)O)CC(=O)N3C)o1 (centres undefined)	i	i	i	i	i
COc1cccc(NC(=O)c2ccnc(-c3nnc4ccc(N(C)C)nn34)c2)c1	i	i	i	32µM	?
COCCc1noc([C@@H]2CC(F)(F)CN2C(=O)c2ccccn2)n1	i	i	i	i	i
CN(C)c1ccc(CN2CCCC3(C2)C(=NC2CCCCC2)NC(=O)N3c2cc(F)cc(F)c2)cc1 (centres undefined)	i	nt	nt	?	79.4µM
CC1=C[C@@H](CNC(=O)CC2(CC(=O)O)CCCC2)[C@H](C(C)C)C[C@H]1Cc1nc2ccc(C)cc2[nH]1	i	i	i	i	i
O=C(Cc1ccccc1)NC1CCCc2c1[nH]c1ccccc21 (centres undefined)	i	i	i	22.4µM	?
O=C(CCn1ccn2nc3c(c2c1=O)CCCC3)Nc1ccc(F)cc1Br	i	i	i	i	i
O=C(NCCCc1ccccc1)C1CCN(C(=O)c2ncn3c2COC(c2ccccc2)C3)CC1 (centres undefined)	?	15.8µM	i	i	i
O=C(NCc1ccc(F)cc1)c1cc2n(n1)CC(c1ccc3c(c1)OCO3)OC2 (centres undefined)	?	i	i	?	?
O=C(C1CCCN(Cc2cccc(-c3cccs3)c2)C1)N1CCC(c2ccccc2)CC1 (centres undefined)	nt	nt	nt	40µM	45µM
COc1ccc(-c2cc(N3CCCC(NC(=O)c4ccccc4F)C3)n[nH]2)cc1 (centres undefined)	?	?	i	?	?
CCOC(=O)c1cccc(NC(=O)c2ccc3c(c2)N(CC)C2CCCCCN2C3=O)c1 (centres undefined)	i	i	i	20µM	?
COc1ccc(OC)c(CN2CCCn3nc(C)c(-c4ccnn4C(C)C)c32)c1	i	i	i	i	?
COc1ccc2c3c1C(c1ccccc1)N(Cc1ccccc1)CC3=CC(C)(C)CO2 (centres undefined)	nt	nt	nt	i	?
CC1=C[C@@H](CN2CCN(c3ccccn3)CC2)[C@H](C(C)C)C[C@H]1Cc1nnc(-c2cncn2C)o1	i	i	i	?	31.6µM
CO[C@@]1(C)C[C@@H](O)C12CCN(C(=O)C1(c3ccccc3F)CC1)CC2	i	i	i	i	i
c1cc(-c2cc(-c3ccc4cn[nH]c4c3)cn3cncc23)ccn1	i	i	i	18µM	63µM
CC1=C[C@@H](CNC(=O)CCC(=O)O)[C@H](C(C)C)C[C@H]1Cc1nc2ccc(Cl)cc2[nH]1	i	i	i	i	i
C[C@@H](NC(=O)N1CCOC[C@H]1c1ncc(-c2ccc(Cl)cc2)[nH]1)c1ccccc1	i	i	i	100µM	?
O=C(c1cccc(C(F)(F)F)c1)N1CCOCC2(CN(Cc3ccccc3)C2)C1	i	i	i	7.1µM	7.1µM
Cc1ccc(C(=O)N2CCN(C(=O)c3nc4cccnc4n(Cc4ccccc4)c3=O)CC2)cc1	i	nt	nt	i	i
